In PubChem BioAssay:
Measured potencies and affinities stand elsewhere. Unmarked numbers belong to inactive results. Active and inactive are the calls of the source. How the calls were made is not given here.

Key:
[1] = A549 cell cytotoxicity, dose response, cytotoxicity control, plate reader, cherry-pick, antagonist series (AID 743412);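 further: 0% = neutral control wells and -100% = positive control wells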
[2] = A2780 cell killing – plate reader, dry powder samples, cytotoxicity control, dose response (AID 743046);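 further: 0% = neutral control wells and -100% = cytotoxic reference compound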
[3] = toxicity toward HepG2 liver cells – cell-based, plate reader, cherry-pick, antagonist series, cytotoxicity control, dose response (AID 743416);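 further: 0% = neutral control wells and -100% = positive control wells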
[4] = biological target: Melanocortin receptor 4 (Homo sapiens) (UniProt P32245); experiment: blockade of melanocortin 4 receptor signaling – cell-based, plate reader, cherry pick, counter-screen for LGR2 antagonist project, dose response (AID 743444)
[5] = OVCAR8 cell viability loss – plate reader, dry powder samples, PAX8 project, dose response (AID 743197)

With `O=Cc1cn(Cc2cccc([N+](=O)[O-])c2)c2ccccc12` the outcome [1] was “inactive”.

Work on `Cc1ccc(OC(=O)N(C)C[C@@H]2OCc3ccccc3-c3c(n(C)c4ccccc34)C(=O)N([C@@H](C)CO)C[C@H]2C)cc1` yielded an activity change, negative = cytotoxicity [2] of -16.8% [at 8 µM].

With `Clc1cccc(N2Cc3cc(-c4ccccc4)ccc3-n3nncc3C2)c1` the outcome [1] was “inactive” and the outcome [3] was “inactive”.

In the case of `O=C(O)c1nn(Cc2ccc(Cl)cc2Cl)c2ccccc12`, the outcome [1] is reported as “inactive”, the outcome [3] is reported as “inactive” and the outcome [4] is reported as “inactive”.

For `CNC(=O)Oc1cccc(-c2cn3cc(Cl)ccc3n2)c1`, the outcome [1] was “inactive” and the outcome [3] was “inactive”.

For `COc1cc2c(cc1OC)CN(c1ccc([N+](=O)[O-])c(C(F)(F)F)c1)CC2`, the outcome [3] was “inactive” and the outcome [4] was “inactive”.

In the case of `O=C(Cc1ccncc1)N1CCCCN2[C@H](C1)[C@H](c1ccc(C#Cc3ccccc3F)cc1)[C@@H]2CO`, the outcome [2] is reported as “inactive”.

For `COc1ccc(-c2ccc([C@@H]3[C@@H](CO)N4CCCCN(C(=O)Cc5ccccc5)C[C@H]34)cc2)cc1`, the outcome [2] was “inactive” and the outcome [5] was “inactive”.

For `O=c1c2ccccc2nc(/C=C/c2ccc([N+](=O)[O-])o2)n1-c1ccc(O)cc1`, the outcome [4] was “inactive”.

In the case of `O=c1[nH]c2ccccc2n1C1CCN(C(c2ccccc2OC(F)(F)F)c2nnnn2Cc2ccccc2)CC1` (centres undefined), the outcome [3] is reported as “inactive”.

For `O=C(Cc1ccccn1)N1CCCCN2[C@@H](CO)[C@@H](c3ccc(-c4ccccc4F)cc3)[C@@H]2C1`, the outcome [2] was “inactive” and the outcome [5] was “inactive”.

With `COC(=O)c1ccc(NC(=O)CSc2nc3ccc(N4C(=O)C5C6C=CC(C6)C5C4=O)cc3s2)cc1` (centres undefined) the outcome [1] was “inactive”.

For `CC(C)(C)n1cc(C(=O)c2ccc3ccccc3c2O)cn1`, the outcome [3] was “inactive”.

With `O=C(Cc1ccccn1)N1CCCCN2[C@@H](CO)[C@@H](c3ccc(-c4ccc(F)cc4)cc3)[C@@H]2C1` the outcome [2] was “inactive” and the outcome [5] was “inactive”.

In the case of `O=C(Cc1cccnc1)N1CCCCN2[C@H](C1)[C@H](c1ccc(C#CC3CCCC3)cc1)[C@@H]2CO`, the outcome [5] is reported as “inactive”.

In the case of `COc1cccc(-c2nc3ccc(N4CCN(C)CC4)cc3[nH]2)c1`, the outcome [3] is reported as “inactive”.
